This is an account of results in PubChem BioAssay (NCATS).

The target in experiment [1] is Tumor susceptibility gene 101 protein (Homo sapiens) (UniProt Q99816). As to the kind of experiment: qHTS Assay for Iinhibitors of HIV-1 Budding by Blocking the Interaction of PTAP/TSG101: Hit Validation (AID 651600). Note: nearly all actives have a fitted effect of over 70% in size. Note: potency is the fitted concentration of half-maximal effect. An outline of the steps:
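Displacement of a FITC-labeled PTAP-motif peptide (50 nM) from the Tsg101 binding domain (10 uM) was monitored by fluorescence polarization after a 20 min room-temperature incubation.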
A general note: qHTS replaces the single test concentration by a dilution series.

Experiment [2] deals with Rap guanine nucleotide exchange factor 3 (Homo sapiens) (UniProt O95398). As to the kind of experiment: Confirmatory qHTS for antagonist of cAMP-regulated guanine nucleotide exchange factor 3 (EPAC1) (AID 1645880).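 For activity, negative = inhibition: plate controls were DMSO only for no effect and full effect of the ATA control for full effect.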 Note: nearly all actives have a fitted effect of over 55% in size. Note: potency is the fitted concentration of half-maximal effect. As to conditions: EPAC1 Rap1B-BODIPY-GDP exchange, fluorescence; activity, negative = inhibition: at 115 µM (top of the series). In outline:
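Nucleotide exchange uses 100 nM EPAC1, 250 nM RAP1B-BODIPY-GDP and 50 uM GDP, with compounds in a concentration-titration series. After 5 min at room temperature, fluorescence (480 nm ex/540 nm em) is read every 5 min for 30 min. Data are normalized to control ATA and DMSO.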

The target is the same in experiment [3]. Description: Confirmatory qHTS for agonist of cAMP-regulated guanine nucleotide exchange factor 3 (EPAC1) (AID 1645881).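 For activation: EPAC1 catalysed release of BODIPY-GDP from Rap1B seen as fluorescence loss; 100% = effect of cAMP agonist control.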 Note: nearly all actives have a fitted effect of over 75% in size. Note: potency is the fitted concentration of half-maximal effect.
The target in experiment [4] is Rap guanine nucleotide exchange factor 4 (Homo sapiens) (UniProt Q8WZA2). Description: Confirmatory qHTS for agonist of cAMP-regulated guanine nucleotide exchange factor 4 (EPAC2) (AID 1645884). For activation: % is set by controls: 0 for no effect and ±100 for the full control effect.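 Note: nucleotide exchange releases bodipy-GDP from Rap1 and this lowers its fluorescence; nearly all actives have a fitted effect of over 65% in size.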 Note: potency is the fitted concentration of half-maximal effect.
Rap guanine nucleotide exchange factor 4 (Homo sapiens), sequence (Q8WZA2 whole entry, looked up): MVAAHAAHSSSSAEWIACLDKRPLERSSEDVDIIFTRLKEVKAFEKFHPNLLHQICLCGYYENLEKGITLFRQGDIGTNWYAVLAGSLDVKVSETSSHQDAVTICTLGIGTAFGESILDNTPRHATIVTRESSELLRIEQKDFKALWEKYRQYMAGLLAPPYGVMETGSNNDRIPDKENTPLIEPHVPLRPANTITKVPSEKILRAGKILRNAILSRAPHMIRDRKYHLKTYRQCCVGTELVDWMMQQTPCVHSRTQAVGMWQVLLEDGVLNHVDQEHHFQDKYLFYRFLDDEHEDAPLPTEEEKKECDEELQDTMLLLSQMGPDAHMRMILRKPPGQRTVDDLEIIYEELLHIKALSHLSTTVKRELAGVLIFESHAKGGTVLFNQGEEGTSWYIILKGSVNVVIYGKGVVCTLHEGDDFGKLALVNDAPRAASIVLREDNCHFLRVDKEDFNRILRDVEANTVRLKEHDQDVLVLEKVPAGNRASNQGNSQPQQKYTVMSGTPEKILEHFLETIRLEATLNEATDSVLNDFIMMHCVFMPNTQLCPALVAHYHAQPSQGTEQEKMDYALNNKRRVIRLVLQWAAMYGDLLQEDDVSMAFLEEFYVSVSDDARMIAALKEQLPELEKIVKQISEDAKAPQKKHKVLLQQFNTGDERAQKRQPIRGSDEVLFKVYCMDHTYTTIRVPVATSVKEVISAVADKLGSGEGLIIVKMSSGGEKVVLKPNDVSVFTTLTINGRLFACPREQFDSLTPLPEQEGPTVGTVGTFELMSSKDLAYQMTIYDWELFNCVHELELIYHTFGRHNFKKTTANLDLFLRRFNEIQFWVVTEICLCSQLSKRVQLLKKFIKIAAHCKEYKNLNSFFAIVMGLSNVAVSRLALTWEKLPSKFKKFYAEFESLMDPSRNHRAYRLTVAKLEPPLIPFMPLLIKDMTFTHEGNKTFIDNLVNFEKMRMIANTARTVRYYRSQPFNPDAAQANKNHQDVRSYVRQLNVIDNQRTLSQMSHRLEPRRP
Experiment [5] shares this target. As to the kind of experiment: Confirmatory qHTS for antagonist of cAMP-regulated guanine nucleotide exchange factor 4 (EPAC2) (AID 1645885). Note: nearly all actives have a fitted effect of over 25% in size. Note: potency is the fitted concentration of half-maximal effect.
Experiment [6] addresses Rap guanine nucleotide exchange factor 3 (Homo sapiens) (UniProt O95398). As to the kind of experiment: Counterscreen qHTS for antagonist of cAMP-regulated guanine nucleotide exchange factor 3 (EPAC1) (AID 1645888).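 Note: fluorescence loss as bound BODIPY-GDP is released from Rap1B; % of control where 0% means no effect.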 In outline: (§1)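 Rap1B-BODIPY-GDP 250 nM + GDP 50 uM; cpds 7-pt, final 9.74 nM–152 uM (activator mode) or from 7.32 nM upwards (inhibitor mode); RT; FI 480/540 nm at 5 and 30 min, then ± cAMP, reread.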

Experiment [7] shares this target. Description: Counterscreen qHTS for agonist of cAMP-regulated guanine nucleotide exchange factor 3 (EPAC1) (AID 1645889). For activation: % of control where 0% means no effect. Note: nearly all actives have a fitted effect of over 40% in size. Note: potency is the fitted concentration of half-maximal effect. In outline: as §1
(In general: The purpose of a counterscreen is to sort out artefacts and off-target activity.)

Experiment [8] has as its target DNA polymerase iota (Homo sapiens) (UniProt Q9UNA4). As to the kind of experiment: qHTS for Inhibitors of Polymerase Iota: Confirmatory Assay for Cherry-picked Compounds (AID 720496). Note: potency is the fitted concentration of half-maximal effect. As to conditions: Pol iota primer extension, TAMRA/BHQ fluorescence. In outline: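 Step 1: 10 nM Pol iota with compound, 15 min, room temperature. Step 2: 50 nM final quenched DNA substrate added. Step 3: fluorescence (ex 525, em 598 nm) read at 0 and after 10 min.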

Experiment [9] concerns the target DNA polymerase eta (Homo sapiens) (UniProt Q9Y253). As to the kind of experiment: qHTS for Inhibitors of Polymerase Eta: Confirmatory Assay for Cherry-picked Compounds (AID 720502). Note: potency is the fitted concentration of half-maximal effect. Particulars: Pol eta primer extension, TAMRA/BHQ fluorescence, 10 min. An outline of the steps: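 Strand-displacement fluorescence (525 nm excitation, 598 nm emission) was read kinetically at 0 and 10 min after adding 50 nM final TAMRA-reporter/BHQ-2-template substrate. Beforehand, 10 nM Pol eta had been exposed to compound for 15 min at room temperature.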

A short description of experiment [10]: AP1 Signaling Pathway (AID 357; active = well fitted curve in either direction with a large enough effect, not every such curve was filed as active;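 note: ME-180 reporter cells stimulated with EGF at its EC50 level; % is set by controls: 0 for no effect and ±100 for the full control effect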). As to conditions: ME-180 AP-1-bla reporter, EGF-induced, beta-lactamase ratio, 5 h; at 7.69 µM (top of the series) unless noted. An outline of the steps:
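Titration-series screen for positive or negative modulators of EC50 EGF-induced signaling in ME-180 cells carrying an AP-1-driven beta-lactamase reporter. After 5 hours at 37 degrees Celsius, CCF4 460nm/530nm emission ratio gave %Activity; AC50 values derived.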

A short description of experiment [11]: NFAT Signaling Pathway (AID 444; active = well fitted curve in either direction with a large enough effect, not every such curve was filed as active;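 note: carbachol stimulus at about its EC50 of 1 µM final; % is set by controls: 0 for no effect and ±100 for the full control effect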). Particulars: Jurkat NFAT-bla M1, carbachol, beta-lactamase ratio, 5 h; at 7.69 µM (top of the series) unless noted. An outline of the steps:
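Read-out: CCF4 FRET ratio (460 nm/530 nm) after 1 h RT dye loading, used for %activity and AC50 from titration series. Cells: Jurkat NFAT-β-lactamase/M1 line, treated with compound plus 1 uM carbachol for 5 h, 37 °C.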

The nature of experiment [12]: Stat Signaling Pathway (AID 446; active = well fitted curve in either direction with a large enough effect, not every such curve was filed as active;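 note: ME-180 cervical cancer cells given 40 pM IL-6 alongside compound; SIE-controlled beta-lactamase reporter measured as 460/530 nm FRET emission ratio; % is set by controls: 0 for no effect and ±100 for the full control effect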). An outline of the steps:
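Reporter line: ME-180 cervical carcinoma, SIE-beta-lactamase. Treatment: compound with 40 pM IL-6, 5 hrs, 37 C, in low-serum OPTI-MEM with 10 mM HEPES pH 7.3. Detection: 460/530 nm fluorescence.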

Experiment [13] has as its target Glucocorticoid receptor (Homo sapiens) (UniProt P04150). As to the kind of experiment: GR-GFP Redistribution (AID 450;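 active = compounds whose dose series gives a full or clear partial fitted curve of increased nuclear translocation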; note: potency is the fitted concentration of half-maximal effect). As to conditions: U2OS GR-GFP nuclear translocation, laser cytometry, 2 h.
The nature of experiment [14]: qHTS for Inhibitors of the vitamin D receptor (VDR): Hit Validation using a Texas Red Assay (AID 602201). Note: potency is the fitted concentration of half-maximal effect. In outline: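 After a 2-hour room-temperature incubation, polarization of Texas-Red emission was read (Ex 595 nm/Em 615 nm). Final mix contained 7 nM Texas Red, 1.5 uM VDR-LBD and LG19078.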

A number with no mark means an inactive call. Records with an inconclusive call do not appear. This is one part of the list. The source made the active and inactive calls. Unless noted, calls come from the whole dose curve; as a rule, active = well fitted curve in the direction sought with a large enough effect; inconclusive = small, poorly fitted or top-dose-only effect, or another doubt; inactive = no such curve, though single readings can be large; an effect the other way counts as inactive or inconclusive.

Rap guanine nucleotide exchange factor 3 (Homo sapiens), sequence (O95398 whole entry, looked up): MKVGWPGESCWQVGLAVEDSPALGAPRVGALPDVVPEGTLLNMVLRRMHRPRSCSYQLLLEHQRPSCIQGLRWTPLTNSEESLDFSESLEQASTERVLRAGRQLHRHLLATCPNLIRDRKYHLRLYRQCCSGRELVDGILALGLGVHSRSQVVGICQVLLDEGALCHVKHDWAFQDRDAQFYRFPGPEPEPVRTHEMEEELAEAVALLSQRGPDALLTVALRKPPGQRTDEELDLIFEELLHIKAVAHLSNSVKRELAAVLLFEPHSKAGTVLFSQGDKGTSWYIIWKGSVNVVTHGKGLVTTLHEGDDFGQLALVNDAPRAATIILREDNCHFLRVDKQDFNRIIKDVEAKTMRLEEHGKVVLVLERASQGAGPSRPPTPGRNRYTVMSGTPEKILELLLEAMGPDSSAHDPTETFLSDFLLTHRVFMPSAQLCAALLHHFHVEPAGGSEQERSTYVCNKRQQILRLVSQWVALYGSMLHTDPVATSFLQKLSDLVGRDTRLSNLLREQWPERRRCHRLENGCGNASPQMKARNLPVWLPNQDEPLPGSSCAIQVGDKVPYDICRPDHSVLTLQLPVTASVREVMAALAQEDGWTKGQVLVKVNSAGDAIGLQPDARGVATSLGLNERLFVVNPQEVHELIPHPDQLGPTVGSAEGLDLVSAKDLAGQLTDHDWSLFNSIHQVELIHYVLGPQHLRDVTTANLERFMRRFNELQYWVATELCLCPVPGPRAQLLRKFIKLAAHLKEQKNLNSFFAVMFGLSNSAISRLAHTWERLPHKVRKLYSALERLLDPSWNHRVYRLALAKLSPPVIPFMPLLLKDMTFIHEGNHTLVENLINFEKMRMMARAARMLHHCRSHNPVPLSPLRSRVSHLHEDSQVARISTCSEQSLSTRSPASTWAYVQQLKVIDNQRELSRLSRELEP
Tumor susceptibility gene 101 protein (Homo sapiens), sequence (Q99816 whole entry, looked up, the tested form may be a part): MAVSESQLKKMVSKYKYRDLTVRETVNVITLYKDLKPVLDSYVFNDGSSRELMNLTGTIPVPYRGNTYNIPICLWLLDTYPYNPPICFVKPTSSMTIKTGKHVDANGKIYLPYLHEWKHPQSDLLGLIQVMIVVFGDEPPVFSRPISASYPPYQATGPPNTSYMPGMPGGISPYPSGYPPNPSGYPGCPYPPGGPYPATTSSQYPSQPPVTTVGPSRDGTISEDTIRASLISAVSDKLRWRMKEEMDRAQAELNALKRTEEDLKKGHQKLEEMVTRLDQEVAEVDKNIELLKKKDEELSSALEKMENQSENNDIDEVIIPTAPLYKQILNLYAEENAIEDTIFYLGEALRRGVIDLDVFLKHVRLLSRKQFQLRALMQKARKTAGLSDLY
Glucocorticoid receptor (Homo sapiens), sequence (P04150 whole entry, looked up, the tested form may be a part): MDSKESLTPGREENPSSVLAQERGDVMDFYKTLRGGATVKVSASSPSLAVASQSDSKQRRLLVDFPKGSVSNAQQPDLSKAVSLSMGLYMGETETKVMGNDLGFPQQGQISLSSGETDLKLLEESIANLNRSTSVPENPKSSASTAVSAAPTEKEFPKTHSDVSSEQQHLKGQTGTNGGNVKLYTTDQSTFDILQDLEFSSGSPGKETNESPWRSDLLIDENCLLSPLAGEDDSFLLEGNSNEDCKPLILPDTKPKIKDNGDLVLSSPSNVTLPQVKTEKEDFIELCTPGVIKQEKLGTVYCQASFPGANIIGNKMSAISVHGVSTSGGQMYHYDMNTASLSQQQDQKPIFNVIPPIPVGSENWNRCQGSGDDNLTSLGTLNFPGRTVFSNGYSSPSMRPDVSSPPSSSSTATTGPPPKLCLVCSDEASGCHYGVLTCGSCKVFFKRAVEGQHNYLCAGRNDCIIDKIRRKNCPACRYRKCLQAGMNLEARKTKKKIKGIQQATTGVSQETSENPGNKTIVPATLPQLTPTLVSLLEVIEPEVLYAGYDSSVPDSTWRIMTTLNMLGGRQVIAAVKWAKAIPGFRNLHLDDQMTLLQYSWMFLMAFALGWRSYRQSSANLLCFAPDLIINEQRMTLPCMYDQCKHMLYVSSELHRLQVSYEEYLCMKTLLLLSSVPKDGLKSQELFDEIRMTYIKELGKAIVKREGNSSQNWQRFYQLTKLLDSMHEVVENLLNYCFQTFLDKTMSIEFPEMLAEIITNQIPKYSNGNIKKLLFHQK
DNA polymerase eta (Homo sapiens), sequence (Q9Y253 whole entry, looked up): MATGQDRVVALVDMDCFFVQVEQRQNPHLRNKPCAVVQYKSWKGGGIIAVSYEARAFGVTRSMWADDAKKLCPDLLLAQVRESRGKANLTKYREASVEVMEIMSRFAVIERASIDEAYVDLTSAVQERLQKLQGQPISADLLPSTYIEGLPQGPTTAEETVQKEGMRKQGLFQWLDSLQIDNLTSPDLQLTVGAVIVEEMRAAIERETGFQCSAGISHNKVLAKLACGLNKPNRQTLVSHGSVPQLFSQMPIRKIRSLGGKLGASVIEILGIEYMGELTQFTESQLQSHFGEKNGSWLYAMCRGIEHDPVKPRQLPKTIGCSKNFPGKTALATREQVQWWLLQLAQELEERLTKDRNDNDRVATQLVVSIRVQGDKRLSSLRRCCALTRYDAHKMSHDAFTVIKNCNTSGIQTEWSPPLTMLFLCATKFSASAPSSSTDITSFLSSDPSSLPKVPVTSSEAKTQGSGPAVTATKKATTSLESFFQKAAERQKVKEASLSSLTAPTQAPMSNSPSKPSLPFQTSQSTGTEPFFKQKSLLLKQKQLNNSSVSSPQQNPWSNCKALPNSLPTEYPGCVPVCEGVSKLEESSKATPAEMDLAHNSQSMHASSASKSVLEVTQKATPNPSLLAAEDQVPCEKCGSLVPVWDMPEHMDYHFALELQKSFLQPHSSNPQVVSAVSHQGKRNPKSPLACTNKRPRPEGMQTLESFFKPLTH
DNA polymerase iota (Homo sapiens), sequence (Q9UNA4 whole entry, looked up): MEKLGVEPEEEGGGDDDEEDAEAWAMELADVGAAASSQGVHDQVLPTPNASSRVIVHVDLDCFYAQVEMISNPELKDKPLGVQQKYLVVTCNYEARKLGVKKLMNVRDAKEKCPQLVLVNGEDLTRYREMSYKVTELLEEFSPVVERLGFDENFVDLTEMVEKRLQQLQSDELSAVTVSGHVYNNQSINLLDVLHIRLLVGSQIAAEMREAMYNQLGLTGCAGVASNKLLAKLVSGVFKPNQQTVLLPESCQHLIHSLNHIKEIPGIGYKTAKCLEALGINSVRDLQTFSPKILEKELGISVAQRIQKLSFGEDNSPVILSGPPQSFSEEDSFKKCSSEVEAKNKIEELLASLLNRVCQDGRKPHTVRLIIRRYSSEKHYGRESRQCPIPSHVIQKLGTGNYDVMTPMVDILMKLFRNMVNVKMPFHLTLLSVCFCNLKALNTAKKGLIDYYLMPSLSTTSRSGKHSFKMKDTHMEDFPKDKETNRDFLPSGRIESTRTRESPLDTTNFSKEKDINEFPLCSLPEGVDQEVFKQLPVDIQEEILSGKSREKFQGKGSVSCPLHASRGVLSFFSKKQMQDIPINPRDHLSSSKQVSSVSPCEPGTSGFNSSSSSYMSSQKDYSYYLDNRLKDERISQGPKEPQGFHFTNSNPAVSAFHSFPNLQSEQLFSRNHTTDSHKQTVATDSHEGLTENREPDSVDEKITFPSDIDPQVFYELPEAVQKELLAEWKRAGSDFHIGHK

`CCOC(=O)c1cc2n(c1/N=C/N(C)C)-c1ccccc1C2=O`: the Potency in experiment [1] is 5.8 µM (active). Further, the Potency entry in experiment [2], in experiment [3] and in experiment [5] was “inactive” each time. In addition, the activation in experiment [4] was 6.24% [at 17.1 µM, percent relative to cAMP agonist control]. Besides, in experiment [6], the activity change, negative = inhibition is 1.53% [at 30.8 µM].
Regarding `CSC1=NSC2=NC(=O)/C(=C/c3coc4ccccc4c3=O)C(=N)N12`, the Potency in experiment [1] was 18.3 µM (active); in [3], 89.1 µM (active); in experiment [4], 100 µM (active); in experiment [7], 39.8 µM (active). Moreover, the Potency entry in experiment [2], in [5] and in [6] was “inactive” throughout.
With `COC(=O)c1ccc(COc2ccc(/C=C/C(=O)c3ccc(OC)c(CSCC(=O)O)c3)cc2OC)cc1`, the Potency was 75.2 µM (active) in experiment [8], 60.1 µM (active) in [9] and 37.9 µM (active) in [2]. In addition, the Potency result in experiment [3], in [4], in experiment [5], in experiment [6] and in experiment [7] was “inactive” each time.
Turning to `CC1=C(C#N)C(=O)OC(C)(C)C1`, the results for the activity change, negative = inhibition in [10] and in [11] were 8.14% [at 17.2 µM] and -4.86% [at 17.2 µM], respectively. Besides, the compound was called inactive in [12]. Further, the Potency in [13] is over 20.6 µM; in experiment [5], 0.601 µM (active). Further, the Potency result in experiment [2], in [3], in experiment [4] and in experiment [6] was “inactive” each time.
`COc1ccc(CNC(=O)C(C#N)c2nc3ccccc3nc2N2CCCC2)cc1` (configuration not stated): in [1], the Potency is 9.19 µM (active). In addition, the Potency entry in experiment [2], in experiment [3], in experiment [4], in [5], in [6] and in experiment [7] was “inactive” throughout.
As to `CC1=NOC(=O)/C1=C\c1ccc(-c2ccccc2Br)o1`, the Potency entry in experiment [14], in [3], in experiment [4], in experiment [5] and in experiment [6] was “inactive” each time. Moreover, the Potency in experiment [2] is 21.3 µM (active).
`c1ccc(-c2cn3nc(-c4ccccc4)c(-c4ccccc4)nc3n2)cc1`: the Potency result in [1], in [2], in [3] and in experiment [5] was “inactive” throughout. For the same compound, the activation in [4] was 8.73% [at 17.1 µM, percent relative to cAMP agonist control]; in experiment [7], 16.7% [at 30.8 µM]. Moreover, the activity change, negative = inhibition in experiment [6] is 14.3% [at 30.8 µM].
Regarding `CC1=C(CO)C(=O)OC([C@@H](C)C2CC[C@H]3C4C[C@H]5O[C@]56[C@@H](O)C=CC(=O)[C@]6(C)C4CC[C@]23C)C1` (some centres not stated), the figures for the Potency in experiment [14] and in [2] were 11.2 µM (active) and 84.9 µM (active), respectively. Besides, the Potency entry in experiment [3], in [4], in experiment [5], in experiment [6] and in experiment [7] was “inactive” each time.
